Experimental data reported in PubChem BioAssay AID1259421 (Broad Institute, 2018).
Several values for one entry are separate records, joined by “and”; a condition that tells them apart may be missing. Equal entries are not always repeated. Among all 6,400 compounds or so, about 610 (9.5%) were called active. Rule as the data show it: active = activity change below about -70%; inconclusive = no clear call, values can overlap the other calls; inactive = above that. Many of the other results were omitted from the sample, so actives are more common in it than they were. Where a structure was tested more than once in an assay, its records may differ in their call.

Assay: Toxoplasma gondii ME49Luc growth in HeLa cells, luciferase, no IFN-y, primary screen (AID 1259421)
Details: T. gondii ME49Luc in HeLa, 72 h, stronger effect = lower value, concentration not given here

Question: With CCCCC(=O)OCC(=O)[C@]1(O)Cc2c(O)c3c(c(O)c2[C@@H](O[C@H]2C[C@H](NC(=O)C(F)(F)F)[C@H](O)[C@H](C)O2)C1)C(=O)c1c(OC)cccc1C3=O as the compound, how does the activity change, negative = inhibition read?
Answer: -24.8% (inactive)

Question: For C[N+](C)(C)C[C@H](O)CC(=O)O, which activity change, negative = inhibition is on record?
Answer: 9.13% (inactive)

Question: For CCCCCCCCCCCCCC(=O)OC(C)C, which activity change, negative = inhibition is on record?
Answer: 13.1% (inactive)

Question: For CCCS(=O)(=O)Nc1ccc(F)c(C(=O)c2c[nH]c3ncc(-c4ccc(Cl)cc4)cc23)c1F, which activity change, negative = inhibition is on record?
Answer: -58.2% (inactive) and -67.7% (inactive)

Question: For CC(C)(C)c1cnc(CSc2cnc(NC(=O)C3CCNCC3)s2)o1, which activity change, negative = inhibition is on record?
Answer: -71.7% (active)

Question: Which activity change, negative = inhibition does the source give for N#CC[C@H](C1CCCC1)n1cc(-c2ncnc3[nH]ccc23)cn1 here?
Answer: 27.9% (inactive) and 17.6% (inactive)

Question: For C[C@H]1OC(O)[C@H](O)[C@H](O)[C@H]1O (stereo partly drawn), which activity change, negative = inhibition is on record?
Answer: -0.633% (inactive)

Question: Which activity change, negative = inhibition does the source give for CCCCCCC(=O)OC1CC(C)(C)NC(C)(C)C1 here?
Answer: 10.7% (inactive) and -2.86% (inactive)

Question: Which activity change, negative = inhibition does the source give for CN1c2cc(O)c(N=NC(N)=O)cc2CC1S(=O)(=O)O (stereo not drawn) here?
Answer: -1.43% (inactive)

Question: With Cc1[nH]nc2ccc(-c3cncc(OC[C@@H](N)Cc4ccccc4)c3)cc12 as the compound, how does the activity change, negative = inhibition read?
Answer: -82.2% (active)

Question: For O=C(O)C1[O][Sb]2([O][Sb]34[O]C(C(=O)O)C([O]3)C(C(O)CO)[O]4)[O]C(C(O)CO)C1[O]2 (stereo not drawn), which activity change, negative = inhibition is on record?
Answer: -75.8% (active)

Question: Which activity change, negative = inhibition does the source give for CC1C(=O)C(=O)[C@@H]2O[C@@H]2C1=O (stereo partly drawn) here?
Answer: 7.42% (inactive)

Question: With COc1ccccc1N1CCN(CCCCN2C(=O)CCC2=O)CC1 as the compound, how does the activity change, negative = inhibition read?
Answer: -10.5% (inactive) and 6.09% (inactive)

Question: For COc1cc2ncnc(Nc3ccc(Cl)cc3F)c2cc1OC, which activity change, negative = inhibition is on record?
Answer: -68.4% (inactive) and -67% (inactive)

Question: For CCC1(c2ncc[nH]2)Cc2ccccc2O1 (stereo not drawn), which activity change, negative = inhibition is on record?
Answer: 15% (inactive) and -0.683% (inactive)

Question: With N#C/C(=C(\N)Sc1ccc(N)cc1)c1ccccc1C(F)(F)F as the compound, how does the activity change, negative = inhibition read?
Answer: 9.63% (inactive)

Question: For CCN(CC)CCOc1ccc(Cc2ccccc2)cc1, which activity change, negative = inhibition is on record?
Answer: 5.6% (inactive) and 13.5% (inactive)

Question: Which activity change, negative = inhibition does the source give for Cc1c(NC(=O)c2cc3c(s2)CCCC3)cccc1-c1cn(C)c(=O)c(Nc2ccc(C3C(=O)N(C)CCN3C)cc2)n1 (stereo not drawn) here?
Answer: 97.9% (inactive)

Question: With CN(C)CCN1C(=O)c2cccc3cc(NC(N)=O)cc(c23)C1=O as the compound, how does the activity change, negative = inhibition read?
Answer: 5.35% (inactive)

Question: Which activity change, negative = inhibition does the source give for CO[C@H]1C[C@H](O[C@H]2[C@H](C)[C@@H](OC3O[C@H](C)C[C@H](N(C)C)[C@H]3OC(C)=O)[C@@H](C)C[C@]3(CO3)C(=O)[C@H](C)[C@@H](OC(C)=O)[C@@H](C)[C@@H](C)OC(=O)[C@@H]2C)O[C@@H](C)[C@@H]1OC(C)=O (stereo partly drawn) here?
Answer: 5.2% (inactive)

Question: Which activity change, negative = inhibition does the source give for Cn1cc(C2=C(c3ccc(Cl)cc3Cl)C(=O)NC2=O)c2ccccc21 here?
Answer: -12.4% (inactive) and -8.86% (inactive)

Question: With CN=C(NC#N)Nc1ccc(C2=NNC(=O)CC2C)cc1 (stereo not drawn) as the compound, how does the activity change, negative = inhibition read?
Answer: 27% (inactive) and 4.42% (inactive)

Question: For CCC(C)n1ncn(-c2ccc(N3CCN(c4ccc(OC[C@H]5CO[C@](Cn6cncn6)(c6ccc(Cl)cc6Cl)O5)cc4)CC3)cc2)c1=O (stereo partly drawn), which activity change, negative = inhibition is on record?
Answer: -63.1% (inactive) and -38.1% (inactive)

Question: Which activity change, negative = inhibition does the source give for CC(C)CCOC(=O)c1ccc(N(C)C)cc1 here?
Answer: 67.6% (inactive)

Question: Which activity change, negative = inhibition does the source give for C[C@@H](N)c1ccc(C(=O)Nc2ccnc3[nH]ccc23)cc1 here?
Answer: -3.01% (inactive)

Question: For CCC1=C[C@@H]2CN(C1)Cc1c([nH]c3ccccc13)[C@@](C(=O)OC)(c1cc3c(cc1OC)N(C)[C@H]1[C@@](O)(C(=O)OC)[C@H](OC(C)=O)[C@]4(CC)C=CCN5CC[C@]31[C@@H]54)C2, which activity change, negative = inhibition is on record?
Answer: -61.1% (inactive)

Question: For O=C1c2cccc(O)c2C(=O)c2c(O)cccc21, which activity change, negative = inhibition is on record?
Answer: 3.71% (inactive) and 0.722% (inactive)

Question: Which activity change, negative = inhibition does the source give for C[C@@H]([C@@H](O)c1ccc(O)cc1)N1CCC(O)(c2ccccc2)CC1 here?
Answer: 0.328% (inactive) and 9.44% (inactive)

Question: Which activity change, negative = inhibition does the source give for O=C(O)c1cc(=O)c2ccccc2o1 here?
Answer: 5.57% (inactive) and 14.8% (inactive)

Question: For [O-][NH2+]c1ccc(O)c2ncccc12, which activity change, negative = inhibition is on record?
Answer: -71.9% (active) and -84.8% (active)

Question: Which activity change, negative = inhibition does the source give for O=C1[C@@H]2[C@H]3CC[C@H](C3)[C@@H]2C(=O)N1CCCCN1CCN(c2ncccn2)CC1 here?
Answer: 8.23% (inactive)

Question: With COc1ccc2c(c1)OCC(Cc1ccc(O)c(OC)c1)C2=O (stereo not drawn) as the compound, how does the activity change, negative = inhibition read?
Answer: -0.0941% (inactive)

Question: Which activity change, negative = inhibition does the source give for CC(=O)O[C@H]1C(=O)[C@@]2(C)C([C@H](OC(=O)c3ccccc3)[C@]3(O)C[C@H](OC(=O)[C@H](O)[C@@H](NC(=O)c4ccccc4)c4ccccc4)C(C)=C1C3(C)C)[C@]1(OC(C)=O)CO[C@@H]1C[C@@H]2O (stereo partly drawn) here?
Answer: -86.6% (active) and -77.4% (active)

Question: With COc1ccccc1N1CCN(CCCCNC(=O)c2ccc3ccccc3c2)CC1 as the compound, how does the activity change, negative = inhibition read?
Answer: -12.8% (inactive)

Question: With COc1cc(/C=C/C(=O)N2CCN(CC(=O)NC(C)C)CC2)cc(OC)c1OC as the compound, how does the activity change, negative = inhibition read?
Answer: -0.924% (inactive)

Question: With CCC(C(N)=O)c1ccccc1 (stereo not drawn) as the compound, how does the activity change, negative = inhibition read?
Answer: -4.72% (inactive)

Question: Which activity change, negative = inhibition does the source give for O=C(OC1C[C@H]2CC[C@@H](C1)[N+]21CCCC1)C(O)(c1ccccc1)c1ccccc1 (stereo partly drawn) here?
Answer: 13% (inactive)

Question: For Oc1c(I)cc(Cl)c2cccnc12, which activity change, negative = inhibition is on record?
Answer: 24.2% (inactive)

Question: For COc1cccc(-c2ccc([C@@H](Oc3cc(-c4ccc(C[C@H](N)C(=O)O)cc4)nc(N)n3)C(F)(F)F)cc2)c1, which activity change, negative = inhibition is on record?
Answer: 21.9% (inactive)

Question: Which activity change, negative = inhibition does the source give for C=CC(=O)Nc1cccc(Nc2nc(Nc3ccc(OCCOC)cc3)ncc2F)c1 here?
Answer: -10% (inactive)

Question: With C[n+]1cccc(C(=O)O)c1 as the compound, how does the activity change, negative = inhibition read?
Answer: 14.5% (inactive)

Question: For CC(=O)NS(=O)(=O)c1ccc(NC(=O)c2ccccc2C(=O)O)cc1, which activity change, negative = inhibition is on record?
Answer: 1.07% (inactive)

Question: Which activity change, negative = inhibition does the source give for CCCCCCCCCc1ccc(OCCOCCOCCOCCOCCOCCOCCOCCOCCO)cc1 here?
Answer: -73.3% (active)

Question: For COc1ccc(NC(=O)c2cc(OCCCN(C)C)nn2Cc2ccccc2)cc1, which activity change, negative = inhibition is on record?
Answer: 3.25% (inactive) and 7.86% (inactive)

Question: For CC[C@@H](C)Nc1cc(C(=O)NC2CC3CCC(C2)N3c2ccc(C(=O)C3CC3)cn2)c(C)cc1C(N)=O (stereo partly drawn), which activity change, negative = inhibition is on record?
Answer: -89.6% (active)

Question: Which activity change, negative = inhibition does the source give for CC1(C)Oc2ccc(C#N)cc2C(N2CCCC2=O)C1O (stereo not drawn) here?
Answer: 4.23% (inactive)

Question: For COc1cc(NC(=O)Nc2cccc(CNC(=O)O[C@H]3CCOC3)c2)ccc1-c1cnco1, which activity change, negative = inhibition is on record?
Answer: -79.3% (active)

Question: With NC(=O)c1ccc[n+]([C@@H]2O[C@H](COP(=O)(O)OP(=O)(O)OC[C@H]3O[C@@H](n4cnc5c(N)ncnc54)[C@H](O)[C@@H]3O)[C@@H](O)[C@H]2O)c1 as the compound, how does the activity change, negative = inhibition read?
Answer: -1.89% (inactive)

Question: Which activity change, negative = inhibition does the source give for CC(=O)c1ccc(O)c(C(N)=O)c1 here?
Answer: 7.8% (inactive)

Question: With N#Cc1ccccc1OCC(O)CNCCNC(=O)Nc1ccccc1 (stereo not drawn) as the compound, how does the activity change, negative = inhibition read?
Answer: 10.2% (inactive) and -13.2% (inactive)

Question: Which activity change, negative = inhibition does the source give for CN(C)CC/C=C1/c2ccccc2Sc2ccc(Cl)cc21 here?
Answer: -62.1% (inactive) and 35.6% (inactive)

Question: Which activity change, negative = inhibition does the source give for CC#C[C@]1(O)CC[C@H]2[C@@H]3CCC4=CC(=O)CCC4=C3[C@@H](c3ccc(N(C)C)cc3)C[C@@]21C here?
Answer: -77.6% (active) and 19.9% (inactive)

Question: With CCCCCC/C=C/C=C\CCCCCCCC(=O)O as the compound, how does the activity change, negative = inhibition read?
Answer: 9.04% (inactive)
